In PubChem BioAssay (NCATS):
Inconclusive results are not listed. A call without a number means that no potency is given here. The source made the active and inactive calls. Calls follow the shape of the dose curve; as a rule, active = well fitted inhibition curve with a large enough effect; inconclusive = small, poorly fitted or top-dose-only effect; inactive = flat fitted curve, though single readings scatter.

Molecular target: Calcium and integrin-binding protein 1 (Homo sapiens) (UniProt Q99828)
Sequence (Q99828 whole entry, looked up): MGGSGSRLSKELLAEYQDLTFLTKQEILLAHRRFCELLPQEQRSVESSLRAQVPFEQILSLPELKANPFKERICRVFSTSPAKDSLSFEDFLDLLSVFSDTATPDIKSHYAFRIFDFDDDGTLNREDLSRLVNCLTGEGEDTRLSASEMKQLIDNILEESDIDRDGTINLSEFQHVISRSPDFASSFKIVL
Test: Primary qHTS for Identification of Calcium Integrin Binding Protein 1 (CIB1) Competitor (AID 1508620);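 also: GST tagged CIB1 binding a fluorescein labelled alphaIIb integrin peptide tracer; top concentration of the series differs between compounds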
Details: CIB1-GST / FITC-alphaIIb peptide fluorescence polarization; series mostly up to 114 µM
Outline: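 CIB1-GST (1 uM final) and compound incubated 15 min at room temperature before adding FITC-alphaIIb peptide tracer (100 nM final). Competition for binding read by fluorescence polarization (ex 480, em 540) after another 15 min at room temperature.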

Compound	Potency
COc1cc(OC)cc(-c2nnc3n2N=C(c2ccc(OC)cc2OC)CS3)c1	inactive
O=C(Nc1ncc(Cc2cccc(C(F)(F)F)c2)s1)c1ccc(-c2cccc([N+](=O)[O-])c2)o1	inactive
COc1ccc(C2Nc3ccccc3C(=O)N2CCc2ccc(Cl)cc2Cl)cc1COc1ccc(NC(C)=O)cc1 (centres undefined)	inactive
Cc1nnc(-c2cnn(C)c2N)n1CCc1ccccc1	inactive
COc1cccc(-c2ccc3ncnc(NCc4cccc(F)c4)c3c2)c1	inactive
CCCn1c(C)nc2c(NCCN(CC)CC)nc(C)nc21	inactive
CC(C)COc1ccc(-c2csc(N3CCC(C(N)=O)CC3)n2)cc1	inactive
COc1ccc(CC(=O)Nc2ccc(S(=O)(=O)Nc3cc(C)on3)cc2)cc1OC	inactive
O=C1c2ccccc2C(=O)N1c1cccc2ncccc12	inactive
COc1cccc(-c2nnc3n2N=C(c2c(OC)cccc2OC)CS3)c1	inactive
CC(C)Oc1cccc(-c2ccnc(N3CCC(C(N)=O)CC3)n2)c1	inactive
COc1ccc(C(=O)Oc2ccc(-c3nc4ccccc4[nH]3)cc2)cc1OC	inactive
Cc1ccc(NC(=O)CN2C(=O)N/C(=C\c3cccn3-c3ccc(C(=O)NS(C)(=O)=O)cc3)C2=O)cc1	inactive
COc1ccc(NC(=O)C(OC(=O)CNC(=O)c2ccccc2)c2ccccc2)cc1F (centres undefined)	inactive
O=S1(=O)N=C(Oc2ccccc2-c2ccccc2)c2ccccc21	inactive
CC(=O)N1CCN(c2ccc(NS(=O)(=O)c3ccc4c(c3)CC(=O)N4)cc2)CC1	inactive
Cc1ccc(OCCn2c(CCNC(=O)C3CCCCC3)nc3ccccc32)cc1	inactive
CC(=O)c1cc2c(s1)c1cnn(Cc3ccccc3F)c(=O)c1n2C	inactive
CC(C)Oc1cccc(-c2csc(N3CCC(C(N)=O)CC3)n2)c1	inactive
COc1ccc(C(=O)N(Cc2ccco2)Cc2cccs2)c(O)c1	inactive
CC(C)(C)OC(=O)N1CCN(c2ccc(NCc3ccc(-c4cc(C(F)(F)F)cc(C(F)(F)F)c4)o3)cc2)CC1	inactive
COc1cccc(-c2nc3cc(NC(=O)c4ccc(C)c([N+](=O)[O-])c4)ccc3o2)c1	inactive
O=C(Nc1cncc(Cc2ccccc2)c1)c1ccc(-c2cccc([N+](=O)[O-])c2)o1	inactive
Cc1cc(C)nc(NC(=S)N2CCN(c3ccc(Cl)c(Cl)c3Cl)CC2)c1	inactive
